Bioassay records deposited in PubChem by several laboratories.
CYP2C19 act: cytochrome P450 2C19 (human) activation; AID 1025; recombinant CYP2C19, luciferin-H EGE luminescence; stronger effect = higher value; 0 = fully inhibited enzyme, 1 = untreated enzyme; 96,000 tested, under 10 active; activation factor at 5 µM;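 active = activation factor of at least 2 at 5 µM in the primary screen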
CYP2C9 inhib: blocks human cytochrome P450 2C9; AID 777; P11712; inhibition, % at 5 µM; hit rate 20% among 96,000; CYP2C9 Supersomes, luciferin-H conversion, luminescence;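 active = blocking of liver enzyme CYP2C9 beyond about 50% at 5 µM, limit read from the data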
Target sequence (P11712 whole entry, looked up): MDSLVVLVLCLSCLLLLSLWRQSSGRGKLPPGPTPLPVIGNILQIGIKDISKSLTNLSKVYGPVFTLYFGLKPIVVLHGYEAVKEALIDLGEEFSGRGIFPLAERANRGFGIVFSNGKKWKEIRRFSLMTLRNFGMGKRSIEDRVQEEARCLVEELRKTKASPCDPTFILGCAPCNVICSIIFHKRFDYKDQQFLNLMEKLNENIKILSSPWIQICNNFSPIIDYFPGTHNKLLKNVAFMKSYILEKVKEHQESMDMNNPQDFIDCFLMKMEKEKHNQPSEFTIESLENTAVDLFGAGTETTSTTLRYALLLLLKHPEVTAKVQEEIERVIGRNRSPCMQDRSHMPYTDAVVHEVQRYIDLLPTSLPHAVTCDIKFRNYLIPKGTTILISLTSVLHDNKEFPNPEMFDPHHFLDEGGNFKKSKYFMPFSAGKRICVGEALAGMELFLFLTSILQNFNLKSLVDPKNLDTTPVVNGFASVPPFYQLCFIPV
CYP2C9 act: increases human cytochrome P450 2C9 activity | P11712 | recombinant CYP2C9, luciferin-H conversion, luminescence; stronger effect = higher value; factor 1 = untreated enzyme, 0 = blocked | activation factor at 5 µM | hit rate 1.4% among 96,000 | AID 1024;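 active = activation factor of 2 or more for CYP2C9 at a 5 µM dose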
CYP2C19 inh: inhibitors of human CYP2C19; P33261; CYP2C19 Supersomes, luciferin-H EGE luminescence, 30 min; inhibition, % at 5 µM; hit rate 21% among 96,000;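 active = CYP2C19 inhibition above a set limit at 5 µM in the primary screen, cut at about 50% in these data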
Cav3 T inh: inhibitors of human Cav3.2 T-type calcium channel; AID 449739; Cav3.2-expressing cells, Fluo-4 calcium fluorescence FDSS; stronger effect = lower value; hit rate 4% among 100,000; B-score at 10 µM;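 active = single-dose well whose peak fluorescence ratio is a statistical outlier from its plate by either plate-standardised score or position-corrected B-score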
Of the large screens only hits and unclear results are named; the others gave an inactive call. Only some compounds are listed: those with a hit (about 27% of all), similar ones and a draw of the others.

COc1ccc(-c2nnc3sc(COc4ccc(C)cc4)nn23)cc1	none
Cc1nn(C(=O)Cn2ccc([N+](=O)[O-])n2)c(C)c1Br	none
COc1ccc2c(c1)C(C)CC(C)(C)N2C(=O)CSc1ncn[nH]1 (stereo unspecified)	CYP2C9 inhib 64, CYP2C19 inh 88
CCOC(=O)Cn1c(=S)[nH]c2c(oc3ccc(Cl)cc32)c1=O	CYP2C9 inhib 75.5
CC(C)COc1ccc(/C=C2/Sc3ccccc3C2=O)cc1	none
COc1ccc(NC(=O)CCCn2c(=S)[nH]c3ccccc3c2=O)cc1	CYP2C9 inhib 59
CCCC(=O)NC(Nc1cc(C(F)(F)F)ccc1Cl)C(Cl)(Cl)Cl (stereo unspecified)	none
COc1ccc(C(=O)n2c(-c3ccco3)nc3ccccc32)cc1	CYP2C9 inhib 61, CYP2C19 inh 54
COc1ccc(C2(O)CCN(C(=O)Cc3cccnc3)CC2)cc1	CYP2C19 inh 57.6
CCOc1ccc(S(=O)(=O)Nc2cccc(OC)c2)cc1	CYP2C9 inhib 56, CYP2C19 inh 69
CCn1c(=O)cc(OCC(=O)NC2CCCCC2)c2ccccc21	none
Cc1cccc2sc(NC(=O)C3c4ccccc4Oc4ccccc43)nc12	CYP2C9 inhib 79.8, Cav3 T inh -3.34
Cc1cccc(N(CC(=O)NC2CCCC2)C(=O)c2c(C)noc2C)c1	none
COc1cccc(CC(C(=O)Nc2cc(C)ccc2C)c2nn[nH]n2)c1OC (stereo unspecified)	none
Nc1nc(N2CCN(C/C=C/c3ccccc3)CC2)nc2ccccc12	CYP2C9 inhib 70.3, CYP2C19 inh 51.3
O=C(c1cc(-c2ccc(O)cc2)on1)N1CCc2ccccc2C1	CYP2C19 inh 82, Cav3 T inh -6.2
Nc1ccc(C23CC4CC(CC(CO)(C4)C2)C3)cc1	CYP2C19 inh 71.3
CNC(=O)[C@@]1(Cc2ccccc2)C=C[C@@H](C)N1C(C)=O	none (no result: CYP2C19 act, CYP2C9 inhib, CYP2C9 act, CYP2C19 inh)
CCS(=O)(=O)CCSc1nc2ccccc2o1	none
CCC(=O)NC1(C(F)(F)F)C(=O)NC(C)=C1C#N (stereo unspecified)	none
COCC(C)n1c(C)cc(C(=O)CSc2nnc(Nc3ccccc3F)s2)c1C (stereo unspecified)	CYP2C19 inh 70
O=C(CSC1CCCCC1)Nc1nccs1	CYP2C19 inh 84 (no result: Cav3 T inh)
Cc1sc2nc(SCc3nc(-c4ccccc4)no3)n(-c3ccccc3)c(=O)c2c1C	none (no result: CYP2C19 act, CYP2C9 inhib, CYP2C9 act, CYP2C19 inh)
Cc1ccc2nc(NC(=O)CCNS(=O)(=O)c3ccc(Br)s3)sc2c1	none
Cc1cccc2sc(NC(=O)CN(C)S(=O)(=O)c3cccs3)nc12	CYP2C9 inhib 59, CYP2C19 inh 94
C=C(C)Cn1c(-c2ccc(OC)cc2)nc2ccccc21	CYP2C9 inhib 96, CYP2C19 inh 90, Cav3 T inh -5
CCOC(=O)C(C)n1ncn2cccc2c1=O (stereo unspecified)	none
O=C1c2cnc3nc(SCc4cccc(Cl)c4)nn3c2CC2c3ccccc3CCN12 (stereo unspecified)	none
CCOC(=O)N1CCN(C(=O)CSc2nc3c(cnn3-c3ccc(C)cc3)c(=O)[nH]2)CC1	none (no result: CYP2C19 act, CYP2C9 inhib, CYP2C9 act, CYP2C19 inh)
O=C(CO/N=C/c1cccc([N+](=O)[O-])c1)Nc1ccc2ccccc2c1	CYP2C9 inhib 88
CC(=O)c1ccc(NS(=O)(=O)Cc2ccc(Cl)cc2)cc1	CYP2C9 inhib 77, CYP2C19 inh 74
CCCCCCCCCCCCCCCC(=O)OC[C@H](COP(=O)([O-])OCC[N+](C)(C)C)OC(=O)CCCCCCCCCCCCCCC	none (no result: CYP2C19 act, CYP2C9 inhib, CYP2C9 act, CYP2C19 inh)
CCCCNS(=O)(=O)c1ccc2nc(SCC(=O)c3ccc(C#N)cc3)[nH]c2c1	CYP2C9 inhib 88.1, CYP2C19 inh 74.5
COc1ccc(-c2nnc(SCC(=O)NC(=O)NCc3ccccc3)o2)cc1	none
Cc1nnc2sc(-c3ccc(-c4ccc(Cl)c(C(F)(F)F)c4)o3)nn12	none
Cc1cc(SCC(=O)N/N=C/c2ccc(O)c(O)c2O)c(C)cc1Br	none
CCc1c(C)sc(NC(=O)c2cc(-c3ccco3)on2)c1C#N	none
CSC1=C(C#N)C(c2cccc(Br)c2)CC(=O)N1 (stereo unspecified)	none (no result: CYP2C19 act, CYP2C9 inhib, CYP2C9 act, CYP2C19 inh)
CCc1ccc(/C=N/NC(=O)c2cc(C3CC3)nc3ccc(Br)cc23)s1	Cav3 T inh -5.22
CCn1c(=O)n(CC(=O)NC2CCCC(C)C2C)c(=O)c2ccccc21 (stereo unspecified)	none (no result: Cav3 T inh)
Cc1[nH]n2c(=O)cc(-c3ccc([N+](=O)[O-])cc3)nc2c1-c1ccccc1	Cav3 T inh -4.4 (no result: CYP2C19 act, CYP2C9 inhib, CYP2C9 act, CYP2C19 inh)
